Reference: the supplement of paper PMC10849652
The full data set covers some 7,900 targets. This sample favours those with a hit. About 0.6% of all pairs of compound and target were hits. Unmarked numbers belong to inactive results.

What was measured:
Experiment in all cases: log2 fold change, soluble protein after heating vs DMSO (PISA); higher = thermal stabilisation; K562 cells, 10 uM, 30 min; active = over 0.2 and 3.5 SD of the protein, either way, in both replicates (recomputed)
[1] = compound: C1=CC=C(C=C1)[C@H](COC2=CC3=C(C=C2)NC(=O)N3)NC(=O)C4=CC=CN(C4=O)CC5=CC(=C(C=C5)F)F
Method in brief: (§1)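 K562 cells at 2×10^6 cells/mL were exposed to 10 μM compound for 30 min, then aliquots were heated for 3 min across 48°C-58°C, pooled, and extracted in PBS containing 0.5% NP-40 at 4°C. The supernatant after 21,000xg for 90 min was taken as soluble protein and measured by TMTpro 16plex LC-MS/MS with channel sums equalised. Thermal stability is reported relative to control samples, with values from duplicates. Fold changes are given on a log2 scale.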

[2] = compound: CC1=C(SC2=C1C(=N[C@H](C3=NN=C(N32)C)CC(=O)N)C4=CC=C(C=C4)Cl)C
Method in brief: as §1

[3] = compound: CC1=C2C(=CC=C1)N=C(N(C2=O)C3=CC=CC=C3C)CN4C=NC5=C(N=CN=C54)N
Method in brief: as §1

[4] = compound: Cc1sc2c(c1C)C(c1ccc(Cl)cc1)=N[C@@H](CC(=O)OC(C)(C)C)c1nnc(C)n1-2
Method in brief: as §1

[5] = compound: c1ccc([C@@H]2C[C@H]2NC2CCNCC2)cc1
Method in brief: as §1

Chain of UniProt Q9Y478 (Q9Y478 whole entry, looked up): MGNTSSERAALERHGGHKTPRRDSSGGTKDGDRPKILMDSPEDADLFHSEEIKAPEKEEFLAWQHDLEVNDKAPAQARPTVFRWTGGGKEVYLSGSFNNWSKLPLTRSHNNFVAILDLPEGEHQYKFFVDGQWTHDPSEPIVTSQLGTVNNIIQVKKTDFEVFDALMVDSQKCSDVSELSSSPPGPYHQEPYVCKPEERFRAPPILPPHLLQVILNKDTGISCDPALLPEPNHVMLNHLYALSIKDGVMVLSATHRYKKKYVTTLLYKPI
Chain of UniProt O43242 (O43242 whole entry, looked up): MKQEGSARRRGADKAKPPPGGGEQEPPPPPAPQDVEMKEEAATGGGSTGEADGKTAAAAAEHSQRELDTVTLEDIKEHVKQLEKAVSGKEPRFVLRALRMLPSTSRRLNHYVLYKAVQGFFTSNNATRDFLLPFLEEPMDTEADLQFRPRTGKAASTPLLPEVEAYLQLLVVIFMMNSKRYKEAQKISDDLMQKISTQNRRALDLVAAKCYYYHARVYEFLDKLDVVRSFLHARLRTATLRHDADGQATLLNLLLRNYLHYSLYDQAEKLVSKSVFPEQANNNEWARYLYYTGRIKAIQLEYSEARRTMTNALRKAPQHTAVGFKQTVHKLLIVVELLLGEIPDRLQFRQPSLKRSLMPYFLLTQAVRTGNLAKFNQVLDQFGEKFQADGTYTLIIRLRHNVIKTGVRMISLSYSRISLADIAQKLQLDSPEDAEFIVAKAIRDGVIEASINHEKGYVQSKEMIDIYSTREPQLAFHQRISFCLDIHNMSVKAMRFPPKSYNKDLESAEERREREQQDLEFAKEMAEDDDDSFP
Chain of UniProt O75400 (O75400 whole entry, looked up): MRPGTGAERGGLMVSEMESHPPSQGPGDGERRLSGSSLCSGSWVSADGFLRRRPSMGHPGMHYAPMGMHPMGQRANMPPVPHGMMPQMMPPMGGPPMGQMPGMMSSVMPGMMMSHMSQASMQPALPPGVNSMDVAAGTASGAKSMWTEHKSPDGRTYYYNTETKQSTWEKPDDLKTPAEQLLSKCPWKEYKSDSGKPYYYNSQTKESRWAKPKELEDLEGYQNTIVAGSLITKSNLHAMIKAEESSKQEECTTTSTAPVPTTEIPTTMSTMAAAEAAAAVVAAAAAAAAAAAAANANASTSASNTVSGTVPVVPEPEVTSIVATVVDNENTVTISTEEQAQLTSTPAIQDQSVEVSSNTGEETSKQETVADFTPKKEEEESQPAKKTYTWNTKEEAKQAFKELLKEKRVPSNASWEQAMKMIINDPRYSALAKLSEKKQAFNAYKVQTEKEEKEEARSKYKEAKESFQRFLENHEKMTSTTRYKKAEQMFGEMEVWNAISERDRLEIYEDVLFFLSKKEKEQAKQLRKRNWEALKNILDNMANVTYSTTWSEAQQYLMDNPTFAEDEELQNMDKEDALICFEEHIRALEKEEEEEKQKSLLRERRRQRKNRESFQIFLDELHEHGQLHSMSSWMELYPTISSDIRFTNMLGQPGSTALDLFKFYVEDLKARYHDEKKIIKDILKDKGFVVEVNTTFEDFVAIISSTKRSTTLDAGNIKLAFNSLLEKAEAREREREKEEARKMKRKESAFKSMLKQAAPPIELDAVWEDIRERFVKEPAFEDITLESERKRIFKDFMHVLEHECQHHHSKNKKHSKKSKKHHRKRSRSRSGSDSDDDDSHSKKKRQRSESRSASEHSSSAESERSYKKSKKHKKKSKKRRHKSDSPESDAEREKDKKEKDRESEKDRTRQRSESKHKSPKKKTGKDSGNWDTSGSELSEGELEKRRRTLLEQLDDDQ
Chain of UniProt O15067 (O15067 whole entry, looked up): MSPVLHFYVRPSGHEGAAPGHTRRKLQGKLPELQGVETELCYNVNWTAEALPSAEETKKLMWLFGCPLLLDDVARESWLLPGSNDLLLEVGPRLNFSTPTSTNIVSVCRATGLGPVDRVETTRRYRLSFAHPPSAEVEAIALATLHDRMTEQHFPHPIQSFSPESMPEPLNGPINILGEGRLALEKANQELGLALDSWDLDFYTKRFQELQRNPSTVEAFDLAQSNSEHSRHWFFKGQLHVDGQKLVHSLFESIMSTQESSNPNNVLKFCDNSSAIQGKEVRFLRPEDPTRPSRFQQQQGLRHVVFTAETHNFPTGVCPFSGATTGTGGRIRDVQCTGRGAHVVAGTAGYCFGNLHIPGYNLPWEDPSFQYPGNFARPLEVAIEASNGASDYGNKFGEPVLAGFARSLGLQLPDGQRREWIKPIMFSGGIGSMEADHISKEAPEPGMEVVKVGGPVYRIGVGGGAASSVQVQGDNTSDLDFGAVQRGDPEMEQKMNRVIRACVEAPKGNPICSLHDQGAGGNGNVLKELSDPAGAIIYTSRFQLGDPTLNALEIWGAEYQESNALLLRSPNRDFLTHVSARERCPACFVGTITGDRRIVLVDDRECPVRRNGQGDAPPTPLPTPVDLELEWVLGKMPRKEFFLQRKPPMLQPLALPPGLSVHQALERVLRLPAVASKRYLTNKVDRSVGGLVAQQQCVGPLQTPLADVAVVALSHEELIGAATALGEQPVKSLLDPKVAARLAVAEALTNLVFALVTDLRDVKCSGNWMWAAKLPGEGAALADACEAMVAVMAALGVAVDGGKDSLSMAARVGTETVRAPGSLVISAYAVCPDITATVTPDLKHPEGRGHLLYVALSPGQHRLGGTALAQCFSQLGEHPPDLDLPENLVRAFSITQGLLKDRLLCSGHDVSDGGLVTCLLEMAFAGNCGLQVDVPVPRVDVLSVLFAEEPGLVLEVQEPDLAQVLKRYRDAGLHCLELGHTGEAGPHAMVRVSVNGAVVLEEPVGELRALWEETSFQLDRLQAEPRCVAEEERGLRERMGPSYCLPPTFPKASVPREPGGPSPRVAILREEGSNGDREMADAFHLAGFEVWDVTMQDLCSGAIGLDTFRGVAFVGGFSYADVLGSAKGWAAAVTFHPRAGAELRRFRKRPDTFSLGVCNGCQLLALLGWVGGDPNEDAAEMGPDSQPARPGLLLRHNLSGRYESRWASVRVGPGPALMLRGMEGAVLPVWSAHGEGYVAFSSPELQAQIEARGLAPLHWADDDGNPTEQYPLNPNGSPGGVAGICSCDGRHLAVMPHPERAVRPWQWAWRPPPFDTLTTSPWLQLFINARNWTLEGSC
Chain of UniProt Q9H300 (Q9H300 whole entry, looked up): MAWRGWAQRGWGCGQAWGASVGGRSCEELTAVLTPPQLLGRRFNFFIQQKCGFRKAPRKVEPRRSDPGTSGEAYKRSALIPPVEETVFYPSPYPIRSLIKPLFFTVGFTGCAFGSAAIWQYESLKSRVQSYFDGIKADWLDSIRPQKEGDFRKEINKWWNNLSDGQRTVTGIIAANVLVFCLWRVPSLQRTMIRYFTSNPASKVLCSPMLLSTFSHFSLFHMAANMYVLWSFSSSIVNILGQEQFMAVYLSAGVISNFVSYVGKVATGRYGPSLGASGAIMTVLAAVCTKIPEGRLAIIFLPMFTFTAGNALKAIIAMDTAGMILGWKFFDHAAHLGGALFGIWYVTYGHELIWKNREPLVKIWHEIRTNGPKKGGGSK
Chain of UniProt O00628 (O00628 whole entry, looked up): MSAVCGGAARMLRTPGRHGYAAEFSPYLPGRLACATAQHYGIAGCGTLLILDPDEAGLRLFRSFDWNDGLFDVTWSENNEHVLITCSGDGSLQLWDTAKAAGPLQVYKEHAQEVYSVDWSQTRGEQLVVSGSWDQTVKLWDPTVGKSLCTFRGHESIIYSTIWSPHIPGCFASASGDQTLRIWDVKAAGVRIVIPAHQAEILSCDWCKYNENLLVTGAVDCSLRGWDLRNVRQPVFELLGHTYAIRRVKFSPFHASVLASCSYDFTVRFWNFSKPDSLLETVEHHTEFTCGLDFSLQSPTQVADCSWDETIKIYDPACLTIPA
Chain of UniProt P15735 (P15735 whole entry, looked up): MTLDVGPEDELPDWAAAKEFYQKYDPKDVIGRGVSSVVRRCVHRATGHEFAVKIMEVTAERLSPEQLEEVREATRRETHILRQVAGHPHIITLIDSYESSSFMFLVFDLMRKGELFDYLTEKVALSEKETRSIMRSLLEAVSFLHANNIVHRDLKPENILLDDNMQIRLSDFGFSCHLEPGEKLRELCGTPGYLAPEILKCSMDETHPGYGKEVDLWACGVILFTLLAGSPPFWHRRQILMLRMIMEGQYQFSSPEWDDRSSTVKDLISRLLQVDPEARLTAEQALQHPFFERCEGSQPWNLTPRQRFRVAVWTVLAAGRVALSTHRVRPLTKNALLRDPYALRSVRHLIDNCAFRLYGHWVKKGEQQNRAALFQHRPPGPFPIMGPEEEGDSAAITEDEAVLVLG

Target | log2 fold change [1] | log2 fold change [2] | log2 fold change [3] | log2 fold change [4] | log2 fold change [5]
PRPF40A (UniProt O75400) | -0.008 | 0.016 | 0.123 | -0.022 | 0.037
PHKG2 (UniProt P15735) | 0.028 | -0.033 | 0.013 | 0.051 | 0.026
PRKAB1 (UniProt Q9Y478) | 0.011 | 0.037 | -0.024 | -0.093 | -0.037
PEX7 (UniProt O00628) | -0.371 (active) | 0.035 | 0.136 | 0.021 | -0.03
PARL (UniProt Q9H300) | 0.017 | -0.017 | 0.045 | 0.028 | 0.031
PSMD3 (UniProt O43242) | 0.028 | -0.055 | -0.006 | -0.023 | -0.011
PIKFYVE (UniProt Q9Y2I7) | -0.077 | 0.106 | 0.111 | 0.068 | -0.009
PCNT (UniProt O95613) | 0.037 | -0.067 | 0.11 | 0.064 | 0.105
PFAS (UniProt O15067) | -0.08 | 0.021 | 0.144 | 0.014 | -0.065
